Bioassay records deposited in PubChem BioAssay by National Center for Advancing Translational Sciences (NCATS).
Rab9 promoter act = qHTS Assay for Rab9 Promoter Activators | Potency, µM (series often up to 9.22 µM), inactives show top-dose activation, negative = inhibition, actives largely listed as activators | AID 485297, 2010 | 2.8% of 320,000 active | Huh7 Rab9 promoter-luciferase reporter, luminescence, 24 h; note: % of control where 0% means no effect; nearly all actives have a fitted effect of over 60% in size
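Measured in stably transfected Huh7 cells bearing a Rab9 promoter–luciferase construct: 24 h compound treatment at 37 °C, followed by luminescence detection.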
ELG1 genotox = qHTS screen for small molecules that induce genotoxicity in human embryonic kidney (HEK293T) cells expressing luciferase-tagged ELG1 | HEK293T ELG1-luciferase reporter, luminescence, 16 h | Potency, µM (titrated, usually from 46 µM), without a hit: at the top dose activity change, positive = activation, usual class: activators | 1.3% of 330,000 active; note: % of control where 0% means no effect; nearly all actives have a fitted effect of over 60% in size
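ELG1-luciferase HEK293T cells, 2,000/well; compound pinned in; 16 hr, 37 °C, 5% CO2; ONE-Glo, 30 min RT; luminescence on CCD imager.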
FLuc modulator = qHTS profiling assay for firefly luciferase inhibitor/activator using purifed enzyme and Km concentrations of substrates (counterscreen for miR-21 project); Potency, µM (series often up to 57.5 µM), without a hit: at the top dose activity change, negative = inhibition, most hits filed as inhibitors; AID 588342, 2011; Luciferin 4-monooxygenase (Photinus pyralis), P08659; 6.9% of 360,000 active; purified FLuc, Km substrates, luminescence inhibition;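 note: plate controls were vehicle for no effect and reference inhibitor for full effect; nearly all actives have a fitted effect of over 55% in size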
Target sequence (P08659 whole entry, looked up): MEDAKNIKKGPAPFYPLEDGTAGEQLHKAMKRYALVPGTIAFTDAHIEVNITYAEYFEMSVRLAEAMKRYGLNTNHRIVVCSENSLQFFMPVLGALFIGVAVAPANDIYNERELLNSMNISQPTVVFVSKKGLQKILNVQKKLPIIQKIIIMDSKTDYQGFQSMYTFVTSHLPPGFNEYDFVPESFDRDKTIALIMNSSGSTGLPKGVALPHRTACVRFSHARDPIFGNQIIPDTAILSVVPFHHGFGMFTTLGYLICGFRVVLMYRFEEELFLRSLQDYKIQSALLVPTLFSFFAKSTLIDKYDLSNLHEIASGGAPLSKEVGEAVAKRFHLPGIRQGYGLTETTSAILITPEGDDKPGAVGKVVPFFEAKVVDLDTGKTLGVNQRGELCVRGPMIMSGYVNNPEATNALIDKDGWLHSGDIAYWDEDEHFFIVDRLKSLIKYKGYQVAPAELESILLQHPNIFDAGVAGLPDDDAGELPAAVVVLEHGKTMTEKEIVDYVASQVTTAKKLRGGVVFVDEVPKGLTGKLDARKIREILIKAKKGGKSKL
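Biochemical qHTS of compounds, final roughly 60 µM downward over six points, against 10 nM purified firefly luciferase using Km concentrations of substrates (10 uM D-luciferin, 10 uM ATP) in Tris acetate pH 7.5 buffer; luminescence output.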
SMN2 splice enh = qHTS Assay for Enhancers of SMN2 Splice Variant Expression | HEK293 SMN2-luciferase splicing reporter, luminescence, 30-36 h | Potency, µM (titrated, usually from 46.1 µM), without a hit: top-dose activity change, positive = activation, actives largely listed as activators | 2.8% of 210,000 active | AID 1458, 2008; note: % of control where 0% means no effect; nearly all actives have a fitted effect of over 55% in size
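HEK293 cells carry an SMN2 minigene-luciferase reporter in which exon 7 inclusion puts luciferase in frame. Cells were seeded at 2000 cells/well, attached for 10-12 hours, then exposed to compounds for 30-36 hours at 37C before ONE-Glo luminescence.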
NPC1 prom act = qHTS Assay for NPC1 Promoter Activators; AID 485313, 2010; 2.4% of 320,000 active; Potency, µM (top dose mostly 9.22 µM), without a hit: at the top dose activation, most hits filed as activators; Huh7 NPC1 promoter luciferase reporter, 24 h; note: % of control where 0% means no effect; nearly all actives have a fitted effect of over 60% in size
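Huh7 cells stably carrying NPC1 promoter–luciferase, plated in Opti-MEM with 10% FBS for 2 h, were exposed to compound in DMSO for 24 h at 37 °C; luciferase reagent was added for 10 min and luminescence read.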
* = called active by the depositor; u = inconclusive; x = no result shown; [ ] = remark or other dose. Hits are enriched below; roughly 7.4% of the tested compounds scored in any of these assays. Calls come from the whole dose curve; as a rule, active = well fitted curve in the direction sought with a large enough effect; inconclusive = small, poorly fitted or top-dose-only effect, or another doubt; inactive = no such curve, though single readings can be large; an effect the other way counts as inactive or inconclusive. Potency is the fitted concentration of half-maximal effect.

SMILES	Rab9 promoter act	ELG1 genotox	FLuc modulator	SMN2 splice enh	NPC1 prom act
CCOC(=O)c1c(C)oc2nc(C)nc(N3CCN(c4ccc(C(C)=O)cc4)CC3)c12	x	x	1%	x	x
O=C(Nc1ccc(OCC(=O)N2CCOCC2)cc1)c1ccccc1Cl	24%	u	1.7µM*	x	22%
CC(C)Oc1ccc(C(=O)Nc2nc3ccccc3[nH]2)cc1	u	u	0.12µM*	x	u
O=C(Nc1nc(-c2ccccn2)cs1)c1ccc(Br)s1	-3%	u	19µM*	-96%	-3%
COc1ccccc1/C=N/Nc1nccnc1Cl	u	18µM*	12µM*	-21%	27%
O=C(NCCCO)c1nc2ccccc2s1	3%	16%	-10%	6%	9%
COc1ccc(-c2cn3c(C)c(C(=O)Nc4cc(NC(C)=O)ccc4OC)sc3n2)cc1	-4%	1%	u	14%	-15%
Cc1ccc(OCc2cn3cccnc3n2)cc1	2.8µM*	18µM*	21µM*	8.9µM*	3.5µM*
CC(=O)Nc1nc(COc2ccc3ccccc3c2)cs1	6.3µM*	u	12µM*	4%	2.8µM*
CCOC(=O)c1n[nH]c2ccccc12	-3%	0%	2%	-5%	-4%
COc1cc(OC)c(C(=O)Oc2ccc3c(c2)OCO3)cc1OC	12%	-2%	-10%	-14%	-1%
Cc1ccc(S(=O)(=O)N/N=C/c2c(F)cccc2Cl)cc1	3%	-2%	1%	-5%	0%
CO/N=C/c1ccc(Oc2ccc(C)cc2)nc1	20%	15%	17µM*	-7%	18%
NC(N)=Nc1nc2ccc([N+](=O)[O-])cc2[nH]1	0%	6%	-7%	-4%[9.22 µM]	4%
Cc1ccc(-c2noc(-c3ccccc3Br)n2)cc1	2.8µM*	u	0.67µM*	13µM*	0.79µM*
Cc1cccnc1NC(=S)NC(=O)c1oc2ccccc2c1C	3.2µM*	u	19µM*	x	1.8µM*
O=C(Nc1nccs1)c1ccc(-c2ccc([N+](=O)[O-])cc2)o1	1.4µM*	u	6µM*	13µM*	1.8µM*
COc1cc(OC)cc(C(=O)NCC(=O)Nc2ccc(-c3ccccc3)cc2)c1	28%	u	15µM*	x	-6%
COc1ccc(-c2nc3c(c4c2C[C@H](c2ccccc2)OC4)CN(C(=O)c2cc(I)ccc2F)CC3)c(C)c1	x	x	x	-11%[9.22 µM]	x
NC(=O)C1CC(=O)N(c2ccc(OCc3c(F)cccc3Cl)cc2)C1 (stereo unspecified)	1%	0%	-12%	x	-6%
O=C(Cc1ccc(S(=O)(=O)N2CCOCC2)s1)N(Cc1ccccc1)c1ccccc1	-1%	-18%	0%	x	0%
Oc1cc(NCc2ccccc2)cc2cccnc12	-18%	x	u	x	-31%
O=S(=O)(Nc1cccc(-c2ccc(N3CCCCC3)nn2)c1)c1ccc(F)cc1F	x	x	1.9µM*	x	x
CC(=O)/C=C(\C)Nc1ccc(-c2cnc(-c3ccccc3)o2)cc1	0.45µM*	2µM*	1.9µM*	4µM*	1µM*
O=C(NCc1cccs1)C1CCC(=O)N(Cc2cccc(C(F)(F)F)c2)C1 (stereo unspecified)	10%	0%	0%	x	-2%
SMILES	Rab9 promoter act	ELG1 genotox	FLuc modulator	SMN2 splice enh	NPC1 prom act
O=C(N/N=C/c1c[nH]c2ccccc12)c1ccccc1	u	u	13µM*	x	u
CCc1ccc(-c2cn(-c3nc(C)cc(C)n3)c(=N)o2)cc1	0%	-8%	5.4µM*	2%	2%
COc1ccccc1CNC(=O)CN1c2cccc3cccc(c23)S1(=O)=O	-7%	-1%	24µM*	x	1%
O=C(N/N=C1\CCCc2ccccc21)c1ccc([N+](=O)[O-])cc1	3.5µM*	u	6µM*	14µM*	u
COc1cccc(NC(=O)Cn2c(-c3nonc3N)nc3ccccc32)c1	x	x	-3%	7%	x
CN(C)S(=O)(=O)N1CCc2ccc(NC(=O)C3CCCO3)cc2C1 (stereo unspecified)	2%	6%	-3%	x	-4%
COc1ccc(C)cc1NC(=O)NCc1cccn1Cc1ccccc1	x	x	8%	x	x
O=C(CNC(=O)C1CCCCC1)OCC(=O)c1ccc(Br)cc1	0%	4%	1.7µM*	x	1%
C=CCSc1ncnc2c1oc1nc3c(cc12)COC(C)(C)C3	u	u	13µM*	x	u
Nc1cccn2c(-c3ccc(Cl)c(Cl)c3)cnc12	3.2µM*	u	3µM*	3.5µM*	u
COc1ccc(/C=N/Nc2ncnc3scc(-c4ccccc4)c23)cc1OC	7%	-9%	u	2%	-2%
c1coc(C2Nc3cccc4cccc(c34)N2)c1	18%	-3%	27µM*	17%	8%
Cc1ccc(-c2cc(NC(=O)c3cccc(C)c3)on2)cc1	x	x	-14%	u	x
Cc1cc(C)c(NC(=O)Cn2c(=O)n(-c3cccc(C(F)(F)F)c3)c(=O)c3c(C)c(C)sc32)c(C)c1	x	x	3%	-5%	x
Cc1ccc2c(c1)c(N1CCCC1=O)c(C(=O)Nc1ccc(F)cc1F)n2C	x	x	-1%	x	x
Cc1cccc(C)c1NC(=O)c1cnn(-c2ccccc2)c1C	-3%	-5%	-16%	x	0%
O=C(c1cn(-c2ccccc2)nc1-c1cccs1)N1CCN(c2ccc(F)cc2)CC1	-3%	-8%	13µM*	x	2%
Cc1ccccc1CN1CCC(n2nccc2NC(=O)c2ccc3c(c2)OCO3)CC1	21%	u	19µM*	x	u
COc1cccc(Nc2nc(-c3ccc4c(c3)OCCO4)cs2)c1	3.2µM*	u	3.4µM*	14µM*	u
O=C(COc1ccccc1Cl)Nc1ccc(Cl)cn1	1.4µM*	3.2µM*	0.95µM*	11µM*	2.2µM*
CCN(CC)C(=O)[C@H]1C[C@H](CC(=O)NCCc2ccccn2)C(=O)N2CCc3c([nH]c4cc(CCC(=O)N(C)C)ccc34)[C@]12C	x	2%	x	x	x
Cc1ccc(NC(=O)C2CCCN(C(=O)NCc3ccccc3)C2)c(C)c1 (stereo unspecified)	1%	-12%	-1%	x	-1%
CNc1nc(-c2ccc([N+](=O)[O-])cc2)cs1	u	3%	12µM*	6%	u
Cc1cc(NC(=O)/C=C/c2ccco2)ccc1NC(=O)c1ccccc1	10%	0%	u	x	0%
O=C(Nc1ccc2c(c1)oc1ccccc12)N1CCOCC1	3.5µM*	u	12µM*	u	3.5µM*
COc1ccc(OC)c(/C=C2\Oc3cc(OCC(=O)N4CCC(C(=O)O)CC4)ccc3C2=O)c1	-17%	0%	-19%	x	-4%
N#Cc1ccccc1NC(=O)c1ccc2c(Cl)c3c(nc2c1)CCCC3	3.5µM*	12%	3.8µM*	10µM*	u
